{"source": "PubChem BioAssay (NCATS)", "note": "Inconclusive results are not listed. Where a call stands in place of a potency, no number is given. Activity calls are given as the source filed them. Calls follow the shape of the dose curve; as a rule, active = well fitted inhibition curve with a large enough effect; inconclusive = small, poorly fitted or top-dose-only effect; inactive = flat fitted curve, though single readings scatter.", "data": [{"tested_on": "CRL-7250", "test": "qHTS assay to identify novel small-molecules to repurpose for Merkel cell carcinoma treatment (AID 1296009); also: nearly all actives have a fitted effect of over 60% in size", "conditions": "MCC and control cell lines, CellTiter-Glo viability, 72 h; series mostly up to 92 µM", "how_it_was_run": "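Cells exposed to NPC (8-point) and MIPE (11-point) compound dilutions for 72 hr at 37 degree celsius; viability read by CellTiter-Glo luminescence, normalized to no-cell and DMSO in-plate controls.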", "values": [{"smiles": "NCc1c[nH]c(=S)n1[C@@H]1CCc2c(F)cc(F)cc2C1", "Potency": "inactive"}, {"smiles": "COc1cc(/C=C/C(=O)O[C@H]2[C@@H]3C=CO[C@@H](O[C@@H]4O[C@H](CO)[C@@H](O)[C@H](O)[C@H]4O)[C@@H]3[C@@]3(CO)O[C@@H]23)ccc1O", "Potency": "inactive"}, {"smiles": "C[C@H]1CC[C@H]2[C@@H](C=C[C@@](C)(O)[C@]2(C)C(=O)CCO)C1", "Potency": "inactive"}, {"smiles": "COc1cc(C2CC(=O)Nc3c2cc(Br)c2ccccc32)cc(OC)c1OC", "note": "(configuration not stated)", "Potency": "inactive"}, {"smiles": "Cc1c(CN(C)C(=O)/C=C/c2cnc3c(c2)CCC(=O)N3)oc2ccccc12", "Potency": "inactive"}, {"smiles": "O=C(/C=C/N1C[C@@H]2C[C@@H]1CN2c1ccccn1)c1ccccc1O", "Potency": "inactive"}, {"smiles": "O=C(/C=C/c1ccccc1)OC[C@H]1O[C@@H](OC(=O)c2cc(O)c(O)c(O)c2)[C@H](O)[C@@H](O)[C@@H]1O", "Potency": "inactive"}, {"smiles": "O=C(Cc1ccc(Cl)cc1)Nc1cnccc1C(=O)O", "Potency": "inactive"}, {"smiles": "O[C@@](Cc1ncc(CC2(C(F)(F)F)CC2)[nH]1)(c1ccc(-n2cccn2)cc1)C(F)(F)F", "Potency": "inactive"}, {"smiles": "CC(C)CCC[C@@H](C)[C@H]1CC[C@H]2[C@@H]3CC=C4C[C@@H](OC(=O)NCCN(C)C)CC[C@]4(C)[C@H]3CC[C@]12C", "Potency": "inactive"}, {"smiles": "CC1CC2OCC3(O)CCC(O)C(C14CC(c1ccoc1)OC4=O)C23CO", "note": "(configuration not stated)", "Potency": "inactive"}, {"smiles": "CC1(C)OC[C@H](NC(=O)Nc2ccc(Br)cc2Br)[C@H](c2ccccc2)O1", "Potency": "inactive"}, {"smiles": "COc1ccncc1C(=O)NC(=O)Nc1ccc(-c2ccccc2)c(C(F)(F)F)c1", "Potency": "inactive"}, {"smiles": "CC[C@H]1OC(=O)[C@H](C)[C@@H](OC2C[C@@](C)(OC)[C@@H](O)[C@H](C)O2)[C@H](C)[C@@H](OC2O[C@H](C)C[C@H](NC)[C@H]2O)[C@](C)(O)C[C@@H](C)CN(C)[C@H](C)[C@@H](O)[C@]1(C)O", "note": "(some centres not stated)", "Potency": "inactive"}, {"smiles": "Cc1ncc(Cl)cc1NCc1ccc(C(=O)NC(CC2CCCC2)C(=O)NC2CC2)s1", "note": "(configuration not stated)", "Potency": "inactive"}, {"smiles": "COC(=O)C1=CO[C@@H](O[C@@H]2O[C@H](CO)[C@@H](O)[C@H](O)[C@H]2O)[C@@H]2[C@@H](CO)[C@@H](O)C(O)[C@H]12", "note": "(some centres not stated)", "Potency": "inactive"}, {"smiles": "CC1=C2C(=O)C=C(CO)[C@@H]2[C@H]2OC(=O)[C@H](C)[C@@H]2[C@@H](O)C1", "Potency": "inactive"}, {"smiles": "CO[C@@H](Cc1ccc(OCCc2nc(-c3ccccc3)oc2C)c2ccsc12)C(=O)O", "Potency": "inactive"}, {"smiles": "O=C(O)CC1(O)C(=O)Nc2ccccc21", "note": "(configuration not stated)", "Potency": "inactive"}, {"smiles": "CC1(C)C2CC=C(COC3OC(COC4OCC(O)(CO)C4O)C(O)C(O)C3O)C1C2", "note": "(configuration not stated)", "Potency": "inactive"}, {"smiles": "CCCC(N[C@@H](C)C(=O)N1[C@H](C(=O)O)C[C@@H]2CCCC[C@@H]21)C(=O)OCC", "note": "(some centres not stated)", "Potency": "inactive"}, {"smiles": "COC1CC(=O)C23C(=O)NC(CC(C)C)C2C(C)C(C)=CC3/C=C(\\C)CCC1O", "note": "(configuration not stated)", "Potency": "inactive"}, {"smiles": "OC[C@@]1(O)CO[C@@H](OC[C@H]2O[C@@H](Oc3ccccc3)[C@H](O)[C@@H](O)[C@@H]2O)[C@@H]1O", "Potency": "inactive"}, {"smiles": "COc1c2c(c(C)c3c1C(=O)OC3)OC1(C)CC(O)C34OC(O)(CCC3(C)C1C2)OC4(C)C", "note": "(configuration not stated)", "Potency": "inactive"}, {"smiles": "Cn1c(=O)c2nc(/C=C/c3cccc(Cl)c3)n(C)c2n(C)c1=O", "Potency": "inactive"}, {"smiles": "COC(=O)C1=C2Nc3ccccc3C23CCN2CCCC(C(C)O)(C1)C23", "note": "(configuration not stated)", "Potency": "inactive"}, {"smiles": "COc1cc(OC)cc(-c2ccc3c(-c4ccc(F)cc4)[nH]nc3n2)c1", "Potency": "inactive"}, {"smiles": "O=C(NCCCN1CCC2(CC1)OCc1ccccc12)[C@H]1CCCN1Cc1ccccc1", "Potency": "inactive"}, {"smiles": "C[C@H](/C=C/[C@@]1(O)[C@H](C)CC(=O)CC1(C)C)O[C@@H]1O[C@H](CO[C@@H]2OC[C@@H](O)[C@H](O)[C@H]2O)[C@@H](O)[C@H](O)[C@H]1O", "Potency": "inactive"}, {"smiles": "CC(C#N)C(C)O[C@@H]1O[C@H](CO)[C@@H](O)[C@H](O)[C@H]1O", "note": "(some centres not stated)", "Potency": "inactive"}, {"smiles": "CC12CC34C=CC(=O)C(C)(CCC(=O)O)C3C(CC1C4)O2", "note": "(configuration not stated)", "Potency": "inactive"}, {"smiles": "COc1c(CCC(=O)O)cccc1O[C@@H]1O[C@H](CO)[C@@H](O)[C@H](O)[C@H]1O", "Potency": "inactive"}, {"smiles": "C[C@@H](c1ccccc1)N(C(N)=NC#N)c1cccc2ncccc12", "Potency": "inactive"}, {"smiles": "Cc1ccc2c(c1)C=Cc1cc(C)ccc1C2c1cn(Cc2ccc(C(=O)Nc3nn[nH]n3)o2)c(=O)[nH]c1=S", "Potency": "inactive"}, {"smiles": "CC(=O)N(O)CCCCCN1C(=O)CCC1=O", "Potency": "inactive"}, {"smiles": "CCCCC(=O)N1c2ccccc2NC2=C(C(=O)CCC2)C1c1ccccc1Cl", "note": "(configuration not stated)", "Potency": "inactive"}, {"smiles": "C=C1CCC2C(C)(C)C(O)CCC2(C)C1CCC(C)CCOC(C)=O", "note": "(configuration not stated)", "Potency": "inactive"}]}]}
